Assay results taken from the supplement of paper PMC10849652.
Of roughly 7,900 targets only a part is listed; those with a hit were picked by preference. About 0.6% of all pairs of compound and target were hits. Values without a mark were called inactive.

UniProt Q8NCW6, sequence (Q8NCW6 whole entry, looked up): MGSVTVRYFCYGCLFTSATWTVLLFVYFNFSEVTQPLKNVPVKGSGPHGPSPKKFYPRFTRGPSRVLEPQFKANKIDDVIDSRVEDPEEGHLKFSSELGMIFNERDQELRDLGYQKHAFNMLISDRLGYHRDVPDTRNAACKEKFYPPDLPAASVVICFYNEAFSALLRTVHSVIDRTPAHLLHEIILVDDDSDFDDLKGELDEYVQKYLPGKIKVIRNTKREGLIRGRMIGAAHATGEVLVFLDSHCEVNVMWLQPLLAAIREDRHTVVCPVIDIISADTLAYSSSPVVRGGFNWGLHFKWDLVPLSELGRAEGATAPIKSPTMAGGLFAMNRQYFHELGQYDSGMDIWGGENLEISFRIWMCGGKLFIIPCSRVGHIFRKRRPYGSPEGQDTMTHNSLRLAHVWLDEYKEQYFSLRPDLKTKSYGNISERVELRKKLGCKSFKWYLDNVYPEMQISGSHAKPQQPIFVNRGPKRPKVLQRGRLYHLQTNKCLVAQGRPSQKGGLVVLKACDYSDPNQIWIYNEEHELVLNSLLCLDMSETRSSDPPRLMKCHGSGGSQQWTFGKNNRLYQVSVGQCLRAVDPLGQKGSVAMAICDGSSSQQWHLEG
UniProt Q13227, sequence (Q13227 whole entry, looked up): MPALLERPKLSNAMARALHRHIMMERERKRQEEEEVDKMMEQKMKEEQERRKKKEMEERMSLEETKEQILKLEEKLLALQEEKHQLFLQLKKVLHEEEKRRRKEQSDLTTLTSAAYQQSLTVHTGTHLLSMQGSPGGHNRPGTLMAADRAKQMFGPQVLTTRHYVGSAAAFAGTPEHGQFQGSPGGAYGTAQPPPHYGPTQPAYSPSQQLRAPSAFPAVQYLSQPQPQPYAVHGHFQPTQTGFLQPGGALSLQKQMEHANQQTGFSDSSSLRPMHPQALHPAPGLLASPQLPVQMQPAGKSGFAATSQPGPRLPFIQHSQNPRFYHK
UniProt P36969, sequence (P36969 whole entry, looked up): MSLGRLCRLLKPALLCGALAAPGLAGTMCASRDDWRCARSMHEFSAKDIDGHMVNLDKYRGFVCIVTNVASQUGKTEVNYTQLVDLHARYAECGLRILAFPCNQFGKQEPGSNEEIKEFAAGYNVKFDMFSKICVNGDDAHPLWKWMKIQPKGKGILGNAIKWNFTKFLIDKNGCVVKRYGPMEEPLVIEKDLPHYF
UniProt Q9UQC2, sequence (Q9UQC2 whole entry, looked up): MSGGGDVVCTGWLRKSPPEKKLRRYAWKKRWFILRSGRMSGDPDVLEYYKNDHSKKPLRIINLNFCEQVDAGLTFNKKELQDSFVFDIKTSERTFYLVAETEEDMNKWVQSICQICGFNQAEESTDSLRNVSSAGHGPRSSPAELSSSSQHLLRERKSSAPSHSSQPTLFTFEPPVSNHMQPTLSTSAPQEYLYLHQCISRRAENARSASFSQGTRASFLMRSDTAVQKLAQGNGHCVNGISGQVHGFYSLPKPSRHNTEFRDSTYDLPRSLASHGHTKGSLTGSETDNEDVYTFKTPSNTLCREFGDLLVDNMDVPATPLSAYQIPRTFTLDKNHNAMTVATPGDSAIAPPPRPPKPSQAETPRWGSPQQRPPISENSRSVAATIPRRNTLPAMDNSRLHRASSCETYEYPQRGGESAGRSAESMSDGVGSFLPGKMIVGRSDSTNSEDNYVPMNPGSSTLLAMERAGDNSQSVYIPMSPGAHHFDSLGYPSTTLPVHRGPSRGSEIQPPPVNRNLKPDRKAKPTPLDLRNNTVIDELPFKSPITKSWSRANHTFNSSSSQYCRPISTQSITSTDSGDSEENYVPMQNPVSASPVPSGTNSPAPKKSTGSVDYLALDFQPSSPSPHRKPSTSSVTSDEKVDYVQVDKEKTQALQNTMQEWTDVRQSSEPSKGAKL
UniProt Q8N2G8, sequence (Q8N2G8 whole entry, looked up): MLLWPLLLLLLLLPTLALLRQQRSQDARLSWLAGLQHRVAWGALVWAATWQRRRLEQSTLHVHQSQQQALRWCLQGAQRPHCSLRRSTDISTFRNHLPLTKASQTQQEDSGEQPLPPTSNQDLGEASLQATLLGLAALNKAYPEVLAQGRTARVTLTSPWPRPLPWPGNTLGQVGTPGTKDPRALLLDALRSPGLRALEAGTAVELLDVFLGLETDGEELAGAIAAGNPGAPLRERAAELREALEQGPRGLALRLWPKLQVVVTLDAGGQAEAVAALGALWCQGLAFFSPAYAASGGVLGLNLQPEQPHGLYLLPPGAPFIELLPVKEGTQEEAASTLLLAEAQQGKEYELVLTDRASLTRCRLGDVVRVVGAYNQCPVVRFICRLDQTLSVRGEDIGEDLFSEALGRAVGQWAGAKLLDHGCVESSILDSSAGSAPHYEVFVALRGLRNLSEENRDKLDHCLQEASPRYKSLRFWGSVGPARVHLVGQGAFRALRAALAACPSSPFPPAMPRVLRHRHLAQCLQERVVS
UniProt P55084, sequence (P55084 whole entry, looked up): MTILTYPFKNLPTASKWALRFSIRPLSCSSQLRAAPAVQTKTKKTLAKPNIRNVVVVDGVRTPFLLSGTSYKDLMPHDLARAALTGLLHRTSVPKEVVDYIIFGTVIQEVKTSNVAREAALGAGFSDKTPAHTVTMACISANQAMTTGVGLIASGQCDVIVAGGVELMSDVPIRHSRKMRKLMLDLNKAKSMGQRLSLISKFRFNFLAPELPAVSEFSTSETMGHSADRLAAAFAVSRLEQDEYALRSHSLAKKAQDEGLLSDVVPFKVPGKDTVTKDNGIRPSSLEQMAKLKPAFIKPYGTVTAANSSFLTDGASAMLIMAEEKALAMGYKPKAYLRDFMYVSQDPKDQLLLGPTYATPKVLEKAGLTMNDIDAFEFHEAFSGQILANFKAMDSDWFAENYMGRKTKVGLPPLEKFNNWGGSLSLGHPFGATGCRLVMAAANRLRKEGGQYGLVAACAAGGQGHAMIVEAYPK
UniProt Q92769, sequence (Q92769 whole entry, looked up): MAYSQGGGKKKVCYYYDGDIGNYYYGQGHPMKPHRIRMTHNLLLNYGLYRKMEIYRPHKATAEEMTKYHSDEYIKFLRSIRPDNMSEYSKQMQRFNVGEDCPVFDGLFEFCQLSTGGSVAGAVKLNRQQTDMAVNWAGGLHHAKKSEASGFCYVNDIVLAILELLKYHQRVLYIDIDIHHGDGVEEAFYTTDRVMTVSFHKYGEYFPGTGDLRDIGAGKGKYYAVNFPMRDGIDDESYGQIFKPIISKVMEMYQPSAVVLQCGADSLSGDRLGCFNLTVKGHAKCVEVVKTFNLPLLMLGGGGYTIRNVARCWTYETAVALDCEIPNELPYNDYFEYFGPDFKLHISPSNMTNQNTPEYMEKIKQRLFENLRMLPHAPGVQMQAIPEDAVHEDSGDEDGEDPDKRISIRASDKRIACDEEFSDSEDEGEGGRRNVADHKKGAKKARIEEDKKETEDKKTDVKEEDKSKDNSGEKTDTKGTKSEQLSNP
UniProt P14324, sequence (P14324 whole entry, looked up): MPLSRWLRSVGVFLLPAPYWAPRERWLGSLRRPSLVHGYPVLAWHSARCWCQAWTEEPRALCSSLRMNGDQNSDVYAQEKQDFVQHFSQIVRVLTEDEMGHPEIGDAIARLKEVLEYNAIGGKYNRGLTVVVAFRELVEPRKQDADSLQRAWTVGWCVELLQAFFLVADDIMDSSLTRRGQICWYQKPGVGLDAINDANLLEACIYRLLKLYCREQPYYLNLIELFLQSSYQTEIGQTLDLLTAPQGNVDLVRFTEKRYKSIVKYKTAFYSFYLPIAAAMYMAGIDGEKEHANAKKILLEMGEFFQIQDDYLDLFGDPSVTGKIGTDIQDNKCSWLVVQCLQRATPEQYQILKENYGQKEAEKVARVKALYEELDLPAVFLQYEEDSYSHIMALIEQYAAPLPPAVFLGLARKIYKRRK
UniProt O43524, sequence (O43524 whole entry, looked up): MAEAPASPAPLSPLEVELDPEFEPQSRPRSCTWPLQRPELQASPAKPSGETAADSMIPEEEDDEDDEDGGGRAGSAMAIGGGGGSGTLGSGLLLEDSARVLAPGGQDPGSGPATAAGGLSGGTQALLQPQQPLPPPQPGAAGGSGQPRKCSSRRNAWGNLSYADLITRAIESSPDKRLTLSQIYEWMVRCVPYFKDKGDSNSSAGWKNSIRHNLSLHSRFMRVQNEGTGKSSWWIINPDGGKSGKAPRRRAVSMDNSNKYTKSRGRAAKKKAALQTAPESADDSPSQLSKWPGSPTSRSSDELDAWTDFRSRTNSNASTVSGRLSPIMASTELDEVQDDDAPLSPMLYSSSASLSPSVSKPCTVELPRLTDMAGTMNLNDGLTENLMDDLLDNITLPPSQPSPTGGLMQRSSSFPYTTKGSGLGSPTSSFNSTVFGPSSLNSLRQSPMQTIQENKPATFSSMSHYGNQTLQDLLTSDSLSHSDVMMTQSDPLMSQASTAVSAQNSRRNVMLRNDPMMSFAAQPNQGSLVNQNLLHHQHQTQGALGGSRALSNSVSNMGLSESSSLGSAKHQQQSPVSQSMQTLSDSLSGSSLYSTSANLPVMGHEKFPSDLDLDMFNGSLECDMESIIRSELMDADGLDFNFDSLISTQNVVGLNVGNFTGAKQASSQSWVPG
UniProt P37268, sequence (P37268 whole entry, looked up): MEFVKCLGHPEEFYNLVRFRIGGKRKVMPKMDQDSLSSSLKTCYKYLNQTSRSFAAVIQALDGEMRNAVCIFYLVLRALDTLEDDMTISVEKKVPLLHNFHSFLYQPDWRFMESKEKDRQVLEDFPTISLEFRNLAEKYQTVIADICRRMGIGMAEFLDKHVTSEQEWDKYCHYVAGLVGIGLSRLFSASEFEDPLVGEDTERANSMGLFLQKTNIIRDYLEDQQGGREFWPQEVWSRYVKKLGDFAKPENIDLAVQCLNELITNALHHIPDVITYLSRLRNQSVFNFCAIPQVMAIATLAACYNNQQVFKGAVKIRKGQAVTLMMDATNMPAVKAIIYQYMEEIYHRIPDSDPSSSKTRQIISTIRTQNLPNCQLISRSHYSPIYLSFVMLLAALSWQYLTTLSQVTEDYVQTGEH
UniProt Q01628, sequence (Q01628 whole entry, looked up): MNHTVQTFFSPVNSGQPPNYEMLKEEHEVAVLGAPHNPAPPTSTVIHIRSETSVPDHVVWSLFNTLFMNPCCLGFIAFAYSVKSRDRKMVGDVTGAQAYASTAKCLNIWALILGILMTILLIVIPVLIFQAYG

What follows are targets tested with CCn1c(C(=O)N(C2CC2)C2CC2)cc2c3c(ncn3C)c(Nc3cc(C)n(C)n3)nc21 (assay: log2 fold change, soluble protein after heating vs DMSO (PISA); higher = thermal stabilisation; K562 cells, 10 uM, 30 min; active = over 0.2 and 3.5 SD of the protein, either way, in both replicates (recomputed)).
In short: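 K562 cells at 2×10^6 cells/mL were given 10 μM compound for 30 min. Aliquots then went through 3 min of heating across 48°C-58°C, were pooled, and were extracted in PBS with 0.5% NP-40 at 4°C, and the supernatant after 21,000xg for 90 min was quantified by TMTpro 16plex LC-MS/MS with channel sums equalised. Thermal stability relative to control samples, from duplicates, is given as log2 fold change.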
Target FAT1 (UniProt Q14517) has a log2 fold change of 0.006.
In the case of GAB2 (UniProt Q9UQC2), the log2 fold change was -0.085.
GLCCI1 (UniProt Q86VQ1) gave a log2 fold change of 0.087.
FANCI (UniProt Q9NVI1) showed a log2 fold change of -0.022.
GALNT11 (UniProt Q8NCW6) was tested, and the log2 fold change was -0.038.
FDPS (UniProt P14324) gave a log2 fold change of -0.054.
Target HDAC1 (UniProt Q13547) has a log2 fold change of -0.015.
With HDAC2 (UniProt Q92769) the log2 fold change was -0.049.
For HDAC7 isoform 5 (UniProt Q8WUI4), the log2 fold change was -0.031.
HPCAL1 (UniProt P37235) showed a log2 fold change of 0.003.
FCHO1 (UniProt O14526) showed a log2 fold change of 0.067.
HIP1R (UniProt O75146) was tested, and the log2 fold change was -0.04.
Target HADHB (UniProt P55084) has a log2 fold change of 0.161.
With GHDC (UniProt Q8N2G8) the log2 fold change was 0.011.
With FEN1 (UniProt P39748) the log2 fold change was -0.13.
GOPC (UniProt Q9HD26) was tested, and the log2 fold change was 0.
Work on FDFT1 (UniProt P37268) yielded a log2 fold change of -0.017.
For GDE1 (UniProt Q9NZC3), the log2 fold change was 0.002.
ICMT (UniProt O60725) showed a log2 fold change of 0.073.
GAK (UniProt O14976) gave a log2 fold change of 0.096.
Target GSTP1 (UniProt P09211) has a log2 fold change of 0.032.
Work on FOXO3 (UniProt O43524) yielded a log2 fold change of -0.213.
With FDXR isoform 7 (UniProt P22570) the log2 fold change was 0.01.
HNRNPH2 (UniProt P55795) gave a log2 fold change of -0.202.
GLIPR2 (UniProt Q9H4G4) showed a log2 fold change of -0.041.
For FIBP (UniProt O43427), the log2 fold change was -0.026.
HNRNPC isoform 2 (UniProt P07910) was tested, and the log2 fold change was -0.19.
In the case of FBXO7 (UniProt Q9Y3I1), the log2 fold change was -0.066.
Work on GPS2 (UniProt Q13227) yielded a log2 fold change of -0.011.
GGA2 (UniProt Q9UJY4) gave a log2 fold change of 0.005.
For GMEB1 (UniProt Q9Y692), the log2 fold change was -0.056.
In the case of FANCD2 isoform 1 (UniProt Q9BXW9), the log2 fold change was -0.04.
For GPX4 (UniProt P36969), the log2 fold change was 0.001.
IFITM3 (UniProt Q01628) showed a log2 fold change of -0.124.
